For assay [1], the system named is DLD1. Briefly: cell viability (CellTiter-Glo) relative to plate median (fraction of plate median); higher = more viable cells. The note with it: 5 µM; treatment time 24 h; reporter: 7TFP. An outline of the steps:
(§1)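 Luminescence, normalised well by well to the plate median, is tabulated as a mean of independent replicates. There were two replicates, run on colorectal cancer lines stably transduced with lentiviral TCF/Wnt firefly luciferase reporters and dosed with library compounds at a final 5 µM for 24 h. Readouts were firefly luciferase or CellTiterGlo on parallel plates.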

For assay [2], the system named is HCT116. Described as above. To be noted: 5 µM; treatment time 24 h; reporter: TCF4/Wnt. An outline of the steps:
as §1

The subject of assay [3] is SW480. The assay is described as above. The note with it: 5 µM; treatment time 24 h; reporter: 7TFP. In outline: as §1
Assay [4] concerns DLD1. Briefly: TCF/Wnt firefly luciferase reporter signal relative to plate median (fraction of plate median); higher = higher Wnt reporter signal. To be noted: 5 µM; treatment time 24 h; reporter: 7TFP. In outline: as §1
Assay [5] deals with SW480. The description is as above. The note with it: 5 µM; treatment time 24 h; reporter: 7TFP. In outline: as §1

± gives the standard deviation of the averaged measurements.

Consider `CCOC(=O)c1ccc(N)cc1`, for which the cell viability in assay [1] stood at 1 ± 0.05; in assay [2], 0.903 ± 0.076; in assay [3], 1.005 ± 0.0071. The “TCF/Wnt firefly luciferase reporter signal” value in assay [4] came out at 0.9395 ± 0.0092; in assay [5], 0.897 ± 0.09.
For `O=C1CN(/N=C/c2ccc(-c3ccc([N+](=O)[O-])cc3)o2)C(=O)N1`, the cell viability in assay [1] was 0.999 ± 0.044; in assay [2], 0.9895 ± 0.005; in assay [3], 0.97 ± 0.018. Moreover, the “TCF/Wnt firefly luciferase reporter signal” value in assay [4] worked out at 1 ± 0.042; in assay [5], 1.02 ± 0.014.
In the case of `FC(F)(F)COCC(F)(F)F`, the cell viability in assay [1] was found to be 0.944 ± 0.047; in assay [2] it was 0.922 ± 0.041; in assay [3], 0.99 ± 0.029. The “TCF/Wnt firefly luciferase reporter signal” value was found to be 0.762 ± 0.016 in assay [4] and 0.825 ± 0.1 in assay [5].
As for `Cn1c(=O)c2nc[nH]c2n(C)c1=O`, the cell viability in assay [1] came to 0.996 ± 0.13; in assay [2] it was 1.04 ± 0.021; in assay [3] it was 1.07 ± 0.035. In addition, the “TCF/Wnt firefly luciferase reporter signal” value amounted to 1.19 ± 0.014 in assay [4] and 0.986 ± 0.077 in assay [5].
Regarding `CCCCCC1C(=O)CCC1CC(=O)O` (stereo not given), the cell viability was found to be 1.02 ± 0.25 in assay [1], 1.2 ± 0.18 in assay [2] and 1.105 ± 0.0071 in assay [3]. Moreover, the “TCF/Wnt firefly luciferase reporter signal” value is 1.06 ± 0.099 in assay [4] and 1.04 ± 0.058 in assay [5].
Taken in the same sequence, the figures for `O=C1c2c(O)cccc2C([C@@H]2O[C@H](CO)[C@@H](O)[C@H](O)[C@H]2O)c2cc(CO)cc(O)c21` (stereo not given in full) were 1.05 ± 0.1, 1.1 ± 0.078, 1.015 ± 0.0071, 1.2 ± 0.021 and 1.07 ± 0.05.
In the case of `O=NN(CCCl)C(=O)NCCCl`, the results for the cell viability in assay [1], in assay [2] and in assay [3] were 1.05 ± 0.014, 1.06 ± 0.05 and 1.04, respectively. For the same compound, the “TCF/Wnt firefly luciferase reporter signal” value came to 1.19 ± 0.021 in assay [4] and 1.045 ± 0.0071 in assay [5].
`COC(=O)C1=C(C)NC(C)=C(C(=O)OCC(C)C)C1c1ccccc1[N+](=O)[O-]` (stereo not given): the figures for the cell viability in assay [1], in assay [2] and in assay [3] were 0.869 ± 0.11, 1 ± 0.041 and 0.905 ± 0.071, respectively. The “TCF/Wnt firefly luciferase reporter signal” value came to 0.961 ± 0.24 in assay [4] and 0.923 ± 0.037 in assay [5].
Take `CC(=O)OCC(=O)[C@@]1(O)[C@H](OC(C)=O)C[C@H]2[C@@H]3CCC4=CC(=O)C=C[C@]4(C)[C@@]3(F)[C@@H](O)C[C@@]21C`: the cell viability turned out to be 1.01 ± 0.069 in assay [1], 1.09 ± 0.057 in assay [2] and 1.03 ± 0.052 in assay [3]. Besides, the “TCF/Wnt firefly luciferase reporter signal” value in assay [4] worked out at 1.1 ± 0.26; in assay [5], 0.894 ± 0.069.
In the same order, the values of `COc1c2ccoc2nc2c(OC)c(OCC(O)C(C)(C)O)ccc12` (stereo not given) are 1.02 ± 0.038, 1 ± 0.014, 1 ± 0.013, 1.03 ± 0.047 and 1.02 ± 0.057.
Take `CC(=O)O[C@@H]1CC(=O)[C@@]2(C)C(CC(=O)[C@]3(C)C2CC[C@@]2(C)[C@H](c4ccoc4)OC(=O)C4OC423)C1(C)C` (stereo not given in full): the cell viability in assay [1] came out at 1.025 ± 0.0071; in assay [2] it was 1.025 ± 0.0071; in assay [3], 0.981 ± 0.0057. For the same compound, the “TCF/Wnt firefly luciferase reporter signal” value in assay [4] was determined as 0.986 ± 0.12; in assay [5] it was 1.05 ± 0.098.
Turning to `C[C@@H]1Cc2cc(O)cc(O)c2C(=O)O1` [6-Hydroxymellein], the cell viability in assay [1] turned out to be 0.98 ± 0.0071; in assay [2], 0.987 ± 0.018; in assay [3], 1.015 ± 0.0071. For the same compound, the “TCF/Wnt firefly luciferase reporter signal” value came out at 0.927 ± 0.1 in assay [4] and 0.974 ± 0.037 in assay [5].
Taken in the same sequence, the figures for `CC(=O)Oc1cc(C)c2c(c1C(OC(C)=O)OC(C)=O)Oc1c(c(C)c(OC(C)=O)c3c1C(OC(C)=O)OC3=O)OC2=O` (stereo not given) were 0.969 ± 0.044, 0.975 ± 0.025, 0.943 ± 0.064, 0.993 ± 0.081 and 1.18 ± 0.099.
Taken in the same sequence, the figures for `NCCS` were 1.02 ± 0.014, 1.07 ± 0.12, 1.035 ± 0.0071, 1.21 ± 0.021 and 1.16 ± 0.092.
Regarding `N[C@@H](Cc1cc(I)c(Oc2ccc(O)c(I)c2)c(I)c1)C(=O)O`, the figures for the cell viability in assay [1], in assay [2] and in assay [3] were 0.988 ± 0.015, 0.926 ± 0.012 and 0.969 ± 0.036, respectively. For the same compound, the figures for the “TCF/Wnt firefly luciferase reporter signal” value in assay [4] and in assay [5] were 1.01 ± 0.17 and 0.978 ± 0.0099, respectively.
`O=C(O)c1cc(=O)c2ccccc2[nH]1`: the cell viability in assay [1] was determined as 1.01 ± 0.021; in assay [2], 0.968 ± 0.16; in assay [3], 0.9555 ± 0.0064. The entries for the “TCF/Wnt firefly luciferase reporter signal” value in assay [4] and in assay [5] were 0.8765 ± 0.0078 and 0.986 ± 0.048, respectively.
Regarding `C[C@](N)(Cc1ccc(O)c(O)c1)C(=O)O`, the cell viability in assay [1] was 0.981 ± 0.098; in assay [2], 0.996 ± 0.062; in assay [3], 1.03 ± 0.028. The results for the “TCF/Wnt firefly luciferase reporter signal” value in assay [4] and in assay [5] were 1.04 ± 0.087 and 1.03 ± 0.12, respectively.
As for `S=P(N1CC1)(N1CC1)N1CC1`, the cell viability in assay [1] came to 0.975 ± 0.036; in assay [2] it was 0.928 ± 0.017; in assay [3] it was 1.01 ± 0.03. Moreover, the figures for the “TCF/Wnt firefly luciferase reporter signal” value in assay [4] and in assay [5] were 0.975 ± 0.03 and 0.93 ± 0.021, respectively.
Consider `COC(=O)C[C@H]1C(C)(C)C(=O)[C@@H]2CC3C4=CC(=O)O[C@@H](c5ccoc5)[C@]4(C)CC[C@@H]3[C@@]1(C)C2=O` (stereo not given in full), for which the cell viability in assay [1] was 0.924 ± 0.0042; in assay [2], 1.01 ± 0.06; in assay [3], 0.957 ± 0.03. The “TCF/Wnt firefly luciferase reporter signal” value in assay [4] worked out at 1.04 ± 0.014; in assay [5] it was 0.866 ± 0.062.
Take `NCCCCN`: the cell viability in assay [1] was 0.96 ± 0.047; in assay [2] it was 0.983 ± 0.02; in assay [3] it was 0.97 ± 0.057. The “TCF/Wnt firefly luciferase reporter signal” value turned out to be 1.18 ± 0.15 in assay [4] and 1.1 ± 0.05 in assay [5].
As for `Cc1cc2nc3c(=O)[nH]c(=O)nc-3n(C[C@H](O)[C@H](O)[C@H](O)CO)c2cc1C`, the values for the cell viability in assay [1], in assay [2] and in assay [3] were 0.984 ± 0.052, 0.919 ± 0.051 and 0.974 ± 0.016, respectively. The results for the “TCF/Wnt firefly luciferase reporter signal” value in assay [4] and in assay [5] were 1.07 ± 0.035 and 0.907 ± 0.021, respectively.
On to `COc1ccc2oc3ccccc3c(=O)c2c1`, for which the cell viability is 1.075 ± 0.0071 in assay [1], 1.05 ± 0.078 in assay [2] and 1.09 ± 0.05 in assay [3]. For the same compound, the “TCF/Wnt firefly luciferase reporter signal” value was found to be 1.15 ± 0.13 in assay [4] and 1.1 ± 0.078 in assay [5].
Taken in the same sequence, the figures for `Nc1ccc(S(=O)(=O)Nc2ccc(Cl)nn2)cc1` were 1.06 ± 0.096, 1.03 ± 0.035, 1.08 ± 0.05, 0.954 ± 0.028 and 1.09 ± 0.042.
On to `CC1(C)O[C@@H]2C[C@H]3[C@@H]4C[C@H](F)C5=CC(=O)C=C[C@]5(C)[C@@]4(F)[C@@H](O)C[C@]3(C)[C@]2(C(=O)CO)O1`, for which the values for the cell viability in assay [1], in assay [2] and in assay [3] were 0.955 ± 0.11, 1 ± 0.093 and 0.975 ± 0.05, respectively. In addition, the “TCF/Wnt firefly luciferase reporter signal” value came out at 0.974 ± 0.032 in assay [4] and 0.944 ± 0.038 in assay [5].
Consider `COC(=O)C(O)c1ccccc1` (stereo not given), for which the cell viability was 1.04 ± 0.021 in assay [1], 1.11 in assay [2] and 1.07 ± 0.035 in assay [3]. In addition, the “TCF/Wnt firefly luciferase reporter signal” value in assay [4] is 1.04 ± 0.042; in assay [5] it was 0.876 ± 0.019.
Turning to `O=C(O)C1CC([C@@H]2CCCCN2)CN2CCCCC12` (stereo not given in full), the cell viability in assay [1] came to 1.03 ± 0.11; in assay [2], 1.03 ± 0.17; in assay [3] it was 0.981 ± 0.015. For the same compound, the results for the “TCF/Wnt firefly luciferase reporter signal” value in assay [4] and in assay [5] were 1.07 ± 0.064 and 1 ± 0.064, respectively.
In the same order, the values of `CC(=O)CCCCn1c(=O)c2c(ncn2C)n(C)c1=O` are 0.93 ± 0.015, 0.911 ± 0.054, 0.94 ± 0.051, 1.15 ± 0.085 and 1.03 ± 0.014.
For `CC(C)c1nc(N(C)S(C)(=O)=O)nc(-c2ccc(F)cc2)c1/C=C/[C@@H](O)C[C@@H](O)CC(=O)O`, the results for the cell viability in assay [1], in assay [2] and in assay [3] were 0.93 ± 0.11, 0.9675 ± 0.00071 and 1.02 ± 0.014, respectively. Also, the “TCF/Wnt firefly luciferase reporter signal” value was 0.984 ± 0.08 in assay [4] and 0.913 ± 0.15 in assay [5].

For the origin of these results see the supplement of paper PMC6522484.
